# Results taken from PubChem BioAssay (EPA / NIEHS).
# Inconclusive results are not listed. Activity calls are given as the source filed them. The calls were made as follows: active = hit-call score of the fitted dose curve at least 0.9, where 1 is the maximum; inconclusive = response in the unintended direction; inactive = score below 0.9.
# Experiment: CCTE_Shafer_MEA_dev_AB: CCTE's Alamar Blue Assay for Cytotoxicity in the Neural Network Formation Assay, Shafer Lab (AID 2284083);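 also: resazurin reduction fluorescence as viability of cultured neurons; twelve days of exposure from plating with re-dosing on DIV 5 and 9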
# Summary of the method: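 Fluorescent resazurin reduction serves as the viability read-out, with DMSO as negative control and baseline. Cells were primary rat cortical neurons grown on MEA plates and dosed from day 0 to day 12, treatment renewed on DIV 5 and 9.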
row,Structure (SMILES),outcome
1,O=C1O[C@H]([C@@H](O)CO)C(O)=C1O,inactive
2,CC/C(=C(/CC)c1ccc(O)cc1)c1ccc(O)cc1,inactive
3,CN1C(=O)CC[C@H]1c1cccnc1,inactive

# Experiment: CCTE_Shafer_MEA_acute_LDH: CCTE's Lactate Dehydrogenase Assay for Cytotoxicity in the Neural Acute Assay, Shafer Lab (AID 2284086);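 also: active means LDH release rises above DMSO vehicle level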
# Summary of the method: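 LDH released during 40 min compound exposure of primary rat cortical cultures, quantified by absorbance at 490 nm in collected medium. Fitting direction positive versus DMSO vehicle.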
row,Structure (SMILES),outcome
1,O=C1O[C@H]([C@@H](O)CO)C(O)=C1O,inactive
2,CN(C)C(=O)C1(N2CCCCC2)CCN(CC[C@@]2(c3ccc(Cl)c(Cl)c3)CN(C(=O)c3ccccc3)CCO2)CC1,inactive
3,CCCCCCCCOC(=O)c1cc(O)c(O)c(O)c1,inactive
4,O=c1[nH]sc2ccccc12,inactive
5,CCN(CC)C(=O)c1cc(S(=O)(=O)Cc2ccccc2)c(N2CCC(c3ccccc3)CC2)cc1N(CC)CCN(C)C,inactive
6,Cc1cc2c(cc1C(F)(F)F)N(C(=O)Nc1ccc(Oc3cccnc3C)nc1)CC2,inactive
7,CN(C[C@@H](CC[N+]12CCC(C3CCCCC3)(CC1)CC2)c1ccc(Cl)c(Cl)c1)C(=O)c1cc(C(F)(F)F)cc(C(F)(F)F)c1,inactive
8,CO[C@H]1/C=C/O[C@@]2(C)Oc3c(C)c(O)c4c(O)c(c(/C=N/N5CCN(C)CC5)c(O)c4c3C2=O)NC(=O)/C(C)=C\C=C\[C@H](C)[C@H](O)[C@@H](C)[C@@H](O)[C@@H](C)[C@H](OC(C)=O)[C@@H]1C,inactive
9,NCc1cccc(C2CCN(C(=O)c3ccc(C#Cc4ccccc4F)o3)CC2)c1,inactive
10,O=C(O)c1ccccc1-n1cc(C(=O)O)c(=O)c2cc(Nc3c(F)cc(F)cc3Cl)c(Cl)cc21,inactive
11,CC(O)CC(C)(C)O (stereo unspecified),inactive
12,Cc1c2ccccc2c(C)c2c1ccc1ccccc12,inactive
13,COc1cc(C(=O)NC2CCN(C)CC2)ccc1Nc1ncc2c(n1)N(C1CCCC1)CC(F)(F)C(=O)N2C,inactive
